Measurements taken from PubChem BioAssay AID1159580 (chemical genetic matrix, 2015).
Out of some 5,500 compounds screened, about 2,000 (36%) were called active. Another 18% or so got no clear call; they are omitted. Rule as the data show it: active = normalized growth mostly below about 0.91 (no sharp cut-off); inconclusive = no clear call, values can overlap the other calls; inactive = mostly above about 0.92. The list shows a part of the results.

Experiment: chemical genetic growth profiling, strain panel (AID 1159580);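 also: tested at 20 µM; growth read once vehicle control cultures reached saturation at 30 °C; 1 = growth at the plate median or of vehicle wells; lower values mean less growth of the strain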
Conditions: growth OD

Measured: normalized growth

C[C@]12C=CC(=O)C=C1CCC1C2C(=O)C[C@@]2(C)C1CC[C@]2(O)C(=O)CO (stereo partly specified)
inactive: S. cerevisiae deletion strains, locus YJR075W, strain HOC1, stronger effect = lower value 0.985 | S. cerevisiae deletion strains, locus YKL009W, strain mrt4, stronger effect = lower value 0.979 | S. cerevisiae deletion strains, locus YKL068W, stronger effect = lower value 0.989 | S. cerevisiae deletion strains, locus YKL085W, strain MDH1 (second series), stronger effect = lower value 0.998 | S. cerevisiae deletion strains, locus YKL085W, strain MDH1, stronger effect = lower value 0.998 | S. cerevisiae deletion strains, locus YKL160W, strain elf1, stronger effect = lower value 0.97 | S. cerevisiae deletion strains, locus YKL190W, strain CNB1, stronger effect = lower value 0.989 | S. cerevisiae deletion strains, locus YKR001C, strain vps1, stronger effect = lower value 0.995 | S. cerevisiae deletion strains, locus YKR026C, strain gcn3, stronger effect = lower value 0.997 | S. cerevisiae deletion strains, locus YKR091W, strain srl3, stronger effect = lower value 0.997 | S. cerevisiae deletion strains, locus YLL001W, strain dnm1, stronger effect = lower value 0.955 | S. cerevisiae deletion strains, locus YLL026W, stronger effect = lower value 0.986 | S. cerevisiae deletion strains, locus YLL041C, strain sdh2, stronger effect = lower value 0.994 | S. cerevisiae deletion strains, locus YLR027C, strain aat2, stronger effect = lower value 0.978 | S. cerevisiae deletion strains, locus YLR039C, strain RIC1, stronger effect = lower value 0.993 | S. cerevisiae deletion strains, locus YLR058C, strain SHM2, stronger effect = lower value 0.978 | S. cerevisiae deletion strains, locus YLR102C, strain apc9, stronger effect = lower value 0.99 | S. cerevisiae deletion strains, locus YLR113W, strain HOG1, stronger effect = lower value 1.03 | S. cerevisiae deletion strains, locus YLR221C, strain rsa3, stronger effect = lower value 1.01 | S. cerevisiae deletion strains, locus YLR258W, strain gsy2, stronger effect = lower value 1.02 | S. cerevisiae deletion strains, locus YLR262C, strain YPT6 (second series), stronger effect = lower value 0.986 | S. cerevisiae deletion strains, locus YLR262C, strain YPT6, stronger effect = lower value 0.968 | S. cerevisiae deletion strains, locus YLR268W, strain sec22, stronger effect = lower value 1.05 | S. cerevisiae deletion strains, locus YLR320W, strain mms22, stronger effect = lower value 0.985 | S. cerevisiae deletion strains, locus YLR330W, strain CHS5, stronger effect = lower value 0.998 | S. cerevisiae deletion strains, locus YLR342W, strain FKS1 (second series), stronger effect = lower value 1.01 | S. cerevisiae deletion strains, locus YLR342W, strain FKS1, stronger effect = lower value 0.978 | S. cerevisiae deletion strains, locus YLR357W, strain rsc2, stronger effect = lower value 0.992 | S. cerevisiae deletion strains, locus YLR370C, strain arc18, stronger effect = lower value 0.994 | S. cerevisiae deletion strains, locus YLR371W, strain rom2, stronger effect = lower value 0.974 | S. cerevisiae deletion strains, locus YLR384C, strain iki3, stronger effect = lower value 0.985 | S. cerevisiae deletion strains, locus YLR418C, strain cdc73, stronger effect = lower value 0.985 | S. cerevisiae deletion strains, locus YML016C, strain PPZ1, stronger effect = lower value 0.991 | S. cerevisiae deletion strains, locus YML032C, strain rad52, stronger effect = lower value 1.01 | S. cerevisiae deletion strains, locus YML120C, strain ndi1, stronger effect = lower value 0.986 | S. cerevisiae deletion strains, locus YML124C, strain tub3, stronger effect = lower value 0.983 | S. cerevisiae deletion strains, locus YMR058W, strain fet3, stronger effect = lower value 0.996 | S. cerevisiae deletion strains, locus YMR078C, strain ctf18, stronger effect = lower value 0.979 | S. cerevisiae deletion strains, locus YMR125W, strain sto1, stronger effect = lower value 0.987 | S. cerevisiae deletion strains, locus YMR129W, stronger effect = lower value 1 | S. cerevisiae deletion strains, locus YMR205C, strain PFK2, stronger effect = lower value 0.988 | S. cerevisiae deletion strains, locus YMR223W, strain ubp8, stronger effect = lower value 0.963 | S. cerevisiae deletion strains, locus YMR231W, strain pep5, stronger effect = lower value 1.02 | S. cerevisiae deletion strains, locus YMR263W, strain SAP30, stronger effect = lower value 0.992 | S. cerevisiae deletion strains, locus YMR307W, strain GAS1, stronger effect = lower value 0.991 | S. cerevisiae deletion strains, locus YNL067W, strain RPL9B, stronger effect = lower value 0.992 | S. cerevisiae deletion strains, locus YNL071W, strain lat1, stronger effect = lower value 1.01 | S. cerevisiae deletion strains, locus YNL153C, strain GIM3, stronger effect = lower value 0.99 | S. cerevisiae deletion strains, locus YNL183C, strain NPR1, stronger effect = lower value 0.986 | S. cerevisiae deletion strains, locus YNL209W, strain ssb2, stronger effect = lower value 1.01 | S. cerevisiae deletion strains, locus YNL233W, strain BNI4, stronger effect = lower value 0.997 | S. cerevisiae deletion strains, locus YNL248C, strain rpa49, stronger effect = lower value 1 | S. cerevisiae deletion strains, locus YNL250W, strain rad50, stronger effect = lower value 0.981 | S. cerevisiae deletion strains, locus YNL271C, strain bni1, stronger effect = lower value 0.999 | S. cerevisiae deletion strains, locus YNL298W, strain CLA4, stronger effect = lower value 0.982 | S. cerevisiae deletion strains, locus YNL307C, strain MCK1, stronger effect = lower value 0.998 | S. cerevisiae deletion strains, locus YNL322C, strain KRE1 (second series), stronger effect = lower value 0.998 | S. cerevisiae deletion strains, locus YNL322C, strain KRE1, stronger effect = lower value 0.994 | S. cerevisiae deletion strains, locus YNR049C, strain mso1, stronger effect = lower value 0.999 | S. cerevisiae deletion strains, locus YNR052C, strain pop2, stronger effect = lower value 0.995 | S. cerevisiae deletion strains, locus YOL006C, strain TOP1, stronger effect = lower value 0.938 | S. cerevisiae deletion strains, locus YOL012C, strain htz1 0.891 | S. cerevisiae deletion strains, locus YOL147C, strain pex11, stronger effect = lower value 0.999 | S. cerevisiae deletion strains, locus YOR001W, strain rrp6, stronger effect = lower value 0.976 | S. cerevisiae deletion strains, locus YOR061W, strain CKA2, stronger effect = lower value 0.963 | S. cerevisiae deletion strains, locus YOR069W, strain VPS5, stronger effect = lower value 0.997 | S. cerevisiae deletion strains, locus YOR070C, strain gyp1, stronger effect = lower value 1.01 | S. cerevisiae deletion strains, locus YOR080W, strain dia2, stronger effect = lower value 0.992 | S. cerevisiae deletion strains, locus YOR083W, strain WHI5, stronger effect = lower value 0.964 | S. cerevisiae deletion strains, locus YOR106W, strain vam3, stronger effect = lower value 0.993 | S. cerevisiae deletion strains, locus YOR136W, strain idh2, stronger effect = lower value 0.982 | S. cerevisiae deletion strains, locus YOR144C, strain elg1, stronger effect = lower value 0.985 | S. cerevisiae deletion strains, locus YOR184W, strain ser1, stronger effect = lower value 0.973 | S. cerevisiae deletion strains, locus YOR231W, strain MKK1, stronger effect = lower value 1.01 | S. cerevisiae deletion strains, locus YOR265W, strain rbl2, stronger effect = lower value 0.993 | S. cerevisiae deletion strains, locus YOR270C, strain vph1, stronger effect = lower value 1.02 | S. cerevisiae deletion strains, locus YOR290C, strain snf2, stronger effect = lower value 1.03 | S. cerevisiae deletion strains, locus YOR316C, strain cot1, stronger effect = lower value 0.985 | S. cerevisiae deletion strains, locus YPL051W, strain arl3, stronger effect = lower value 0.989 | S. cerevisiae deletion strains, locus YPL055C, strain LGE1, stronger effect = lower value 0.94 | S. cerevisiae deletion strains, locus YPL078C, strain atp4, stronger effect = lower value 0.955 | S. cerevisiae deletion strains, locus YPL106C, strain sse1, stronger effect = lower value 1.01 | S. cerevisiae deletion strains, locus YPL240C, strain hsp82, stronger effect = lower value 0.987 | S. cerevisiae deletion strains, locus YPL241C, strain CIN2, stronger effect = lower value 0.997 | S. cerevisiae deletion strains, locus YPL256C, strain CLN2, stronger effect = lower value 1.05 | S. cerevisiae deletion strains, locus YPR119W, strain clb2, stronger effect = lower value 0.982 | S. cerevisiae deletion strains, locus YPR141C, strain kar3, stronger effect = lower value 0.98 | S. cerevisiae deletion strains, locus YPR163C, strain tif3, stronger effect = lower value 0.986 | S. cerevisiae deletion strains, locus YPR167C, strain met16, stronger effect = lower value 0.996 | S. cerevisiae deletion strains, strain wtn01, stronger effect = lower value 0.992 | S. cerevisiae strains, strain wild type, stronger effect = lower value 0.986
